Results taken from PubChem BioAssay AID652256 (National Center for Advancing Translational Sciences (NCATS), 2013).
This is one part of the list. Calls of active or inactive are those of the source.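 Rule for the calls: active = a half-inhibiting concentration could be measured and was below 100 µM; inactive = the rest.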

System: Thioredoxin reductase 1 (TXNRD1), rat
Assay: qHTS Assay for Inhibitors of Mammalian Selenoprotein Thioredoxin Reductase 1 (TrxR1): DTNB Assay
Conditions: purified TrxR1, DTNB reduction, A412
Text: The selenoprotein thioredoxin reductase (TrxR; EC 1.8.1.9) is a FAD containing homodimeric pyridine nucleotide-disulfide oxidoreductase with many cellular roles. Together with NADPH and its prime substrate thioredoxin (Trx), the enzyme forms the core of the Trx system. The mammalian Trx system exerts a wide spectrum of functions including redox regulation, antioxidant defense, regulation of transcription factors as well as support of cell growth and replication. Many of these functions involve the reduction of Trx, which may subsequently reduce a number of different substrates including ribonucleotide reductase, peroxiredoxins or NFkB. Mammalian TrxR itself also has a broad substrate specificity, reducing both protein and non-protein substrates, including low molecular weight compounds such as dehydroascorbate, lipoic acid, ubiquinone, and juglone. In addition, several drugs in clinical use for anticancer treatment are indeed known to target TrxR1. This orthogonal DTNB assay seeks to further characterize cherry picks. […]
15 nM TrxR1 is reduced by 250 microM NADPH in TE buffer [50 mM Tris-HCl (pH 7.5), 2 mM EDTA] in a 96-well microtiter plate. […] During compound incubation, NADPH consumption is followed by the decrease in absorbance at 340 nm using a VersaMax microplate reader (Molecular Devices) to determine substrate potential of the compound. […]

COc1ccc(-c2nc(CS(=O)CC(=O)N3CCC4(CC3)OCCO4)c(C)o2)cc1 (stereo unspecified)
Potency: 1460 nM (active)
